HCMV inh = inhibitors of human cytomegalovirus; 4.5% of 410,000 active; activity change, negative = inhibition, % at 57.5 µM; HFF cells, HCMV-luciferase reporter, 72 h; active compounds read low; in the data active = activity change below about -60%; inconclusive = no clear call, values can overlap the other calls; inactive = above about -39%
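Steps: HFFs plated, 16 h 37C; compounds added; HCMV-luciferase added to MOI 1 PFU/cell; 72 h 37C; OneGlo reagent, 5 min room temperature; luminescence read, normalized to controls.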
Pf growth 96h = inhibits malaria parasite growth, 96 h | Potency, µM (top dose mostly 28.7 µM), usual class: inhibitors | P. falciparum luciferase reporter growth, 96 h | 6.9% of 320,000 active
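Infected RBCs, 2% Hct / 0.05% parasitemia final; luciferase-reporter P. falciparum; cpd 96 h, 37 C, 5% CO2; luciferase detection reagent; luminescence.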
Pf growth 48h = P. falciparum growth inhibition at 48 hours (one generation) | P. falciparum luciferase growth in erythrocytes, 48 h | Potency, µM (doses to about 28.7 µM), hits mostly inhibitors | 5.9% of 310,000 active | AID 504832
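Luciferase-expressing parasites in RBCs, 2% Hct / 0.1% parasitemia final; RPMI 1640 + 0.5% Albumax; 37 C, 5% CO2, one generation; luminescence read-out, lower signal = inhibition.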
Lassa entry inh = blocks Lassa virus binding to or entry into cells; Lassa virus pseudotype entry inhibition, cell reporter; Potency, µM (top dose mostly 37.9 µM), actives largely listed as inhibitors; 1.2% of 300,000 active; AID 540256; calls by dose curve; tested in HEK293 cells; also: nearly all actives have a fitted effect of over 50% in size
MARV entry inh = inhibitors of Marburg virus binding or cell entry | AID 540276 | Potency, µM (doses to about 37.8 µM), hits mostly inhibitors | Marburg virus pseudotyped entry inhibition, cell reporter | 1.8% of 300,000 active; calls by dose curve; tested in HEK293 cells
HCV inh = blocks hepatitis C virus; Huh7.5.1 HCVcc-Cre infection, luciferase reporter, 44 h; Potency, µM (doses to about 41.8 µM), most hits filed as inhibitors; 3.4% of 340,000 active
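A cell-based infection assay in which seeded cells (1,000 per well) receive test compound after 4 h, are inoculated with HCVcc-Cre at approximately 0.5 moi, and are incubated 44 h before luminescence detection.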
A number is an active result; [ ] = remark or other dose. Only some compounds are listed: those with a hit (about 14% of all), similar ones and a draw of the others. Unless noted, calls follow the shape of the dose curve; as a rule, active = well fitted inhibition curve with a large enough effect; inconclusive = small, poorly fitted or top-dose-only effect, or another doubt; inactive = no such curve, though single readings can be large or run the other way.

For COc1c2ccccc2nn1-c1ccc(-c2cn(Cc3ccccc3)nn2)cc1 the results were HCMV inh inactive.
`COc1ccc2[nH]c(C)c(CCN(Cc3cccs3)C(=S)Nc3ccccc3)c2c1` gave HCMV inh inconclusive, Pf growth 96h 0.41µM, Pf growth 48h 0.83µM, MARV entry inh inactive and HCV inh inconclusive.
For Cc1cc(Cl)cc(Cl)c1OCCOc1cccc2cccnc12 the results were HCMV inh inactive, Pf growth 96h 4.15µM, Lassa entry inh inactive, MARV entry inh inactive and HCV inh inconclusive.
For CN(Cc1cccc2cnccc12)C(=O)c1cc(COc2ccc(F)cc2Cl)on1 the results were HCMV inh inactive, Pf growth 96h inactive, Pf growth 48h inconclusive, Lassa entry inh inconclusive, MARV entry inh inactive and HCV inh 10µM.
For CC(NC(=O)C1CCN(S(=O)(=O)c2cccc3nonc23)CC1)c1ccccc1 (centres undefined) the results were HCMV inh -88, Pf growth 96h inactive, Pf growth 48h inactive, Lassa entry inh inactive, MARV entry inh inactive and HCV inh inactive.
For CC(C)(O)C#Cc1ccc(N2C(c3ccsc3)=Cc3ccc(F)cc3C2c2c[nH]c3ccc(C#N)cc23)cc1 (centres undefined) the results were HCMV inh inactive.
For O=C(NNC(=O)c1cccnc1SCc1cccc([N+](=O)[O-])c1)c1cccnc1 the results were HCMV inh inactive, Pf growth 96h inactive, Pf growth 48h inactive, Lassa entry inh inactive, MARV entry inh inactive and HCV inh inactive.
N#C/C(=C\c1ccccc1)C(=O)NC1CC1 was read as HCMV inh inactive, Pf growth 96h inactive, Pf growth 48h inactive and HCV inh inactive.
NS(=O)(=O)c1ccc(N/N=C/c2ccc(O)cc2O)c([N+](=O)[O-])c1 was read as HCMV inh -78.3, Pf growth 96h inconclusive, Pf growth 48h inconclusive and HCV inh inactive.
Screening COc1ccccc1C(=O)NC(=O)COC(=O)c1cnccn1 returned HCMV inh inactive.
`COc1ccc(NC(=O)Cc2nnc(SCC(=O)Nc3nccs3)n2C)cc1` gave HCMV inh inactive, Pf growth 96h 3.3µM, Pf growth 48h inactive, Lassa entry inh inactive, MARV entry inh inactive and HCV inh inactive.
CCCCN(CC)CCCNC(=O)c1cn(-c2ccc(OC)cc2)c(=O)c2ccccc12 was read as HCMV inh inconclusive, Pf growth 96h 7.38µM, Pf growth 48h inactive and HCV inh inactive.
Cc1nnc(NC(=O)CSc2ncnc3scc(-c4ccccc4)c23)s1 was read as HCMV inh inactive, Pf growth 96h inconclusive, Pf growth 48h inactive, Lassa entry inh inactive, MARV entry inh inactive and HCV inh inactive.
For CCOC(=O)c1c(S(=O)(=O)N2CCC(C(=O)NCc3cccc(OC)c3)CC2)c(C)n(C)c1C the results were HCMV inh inactive and Lassa entry inh inactive.
`Cc1cccc(NC(=S)N(CCN(C)C)Cc2cc3cc(C)ccc3[nH]c2=O)c1` gave HCMV inh inactive, Pf growth 96h inactive, Pf growth 48h inconclusive, MARV entry inh inconclusive and HCV inh inactive.
O=C(c1ccco1)C(O)c1ccco1 (centres undefined) was read as HCMV inh -62, Pf growth 96h inactive and HCV inh inactive.
CC(C)C[C@H]1CNC(=O)C(=O)N1C[C@@H]1CCCN1C[C@H](Cc1ccc(O)cc1)N1C[C@H](Cc2ccccc2)N(CC2CCCCCC2)C(=O)C1=O was read as HCMV inh inactive.
CCOc1ccc(NC(=O)c2ccccc2NC(=O)CN(C)CC(=O)Nc2ccc(C)cc2)cc1 was read as HCMV inh inactive, Pf growth 96h inconclusive, Pf growth 48h 10.4µM, Lassa entry inh inactive, MARV entry inh inactive and HCV inh inactive.
Screening Cc1oc(-c2cccc(F)c2)nc1CN(Cc1ccccc1)C[C@@H]1CCC(=O)N1 returned HCMV inh inactive, Pf growth 96h 8.28µM, Pf growth 48h inconclusive, Lassa entry inh inconclusive, MARV entry inh inconclusive and HCV inh inactive.
Screening O=C(c1ccc(CS(=O)Cc2ccc(Cl)cc2)o1)N1CCN(C2CCCCC2)CC1 (centres undefined) returned HCMV inh inactive.
Screening Cc1ccc(Nc2cc(C)c3ccc(O)cc3n2)cc1C returned HCMV inh inactive, Pf growth 96h inconclusive, Pf growth 48h inconclusive and HCV inh 10µM.
NS(=O)(=O)c1cc(-c2nn[nH]n2)c(NCc2cccs2)cc1Cl was read as Pf growth 96h 12µM and Pf growth 48h inactive.
`O=C(CCC(=O)Nc1ccccc1)N/N=C/c1cccnc1` gave HCMV inh inactive, Pf growth 96h 5.2µM, Pf growth 48h inactive and HCV inh inactive.
C=C(C)COc1ccc2c(C)c(CCC(=O)NC3CC3)c(=O)oc2c1 was read as HCMV inh inconclusive, Pf growth 96h 10µM, Pf growth 48h 10µM and HCV inh inconclusive.
`CC(OC(=O)Cn1ccccc1=O)C(=O)Nc1cc(Cl)cc(Cl)c1` (centres undefined) gave HCMV inh inactive and HCV inh inactive.
CCOc1ccc(S(=O)(=O)Nc2ccc3c(c2)CCCN3S(=O)(=O)c2ccc(C)cc2)cc1 was read as HCMV inh -64.7 and Lassa entry inh inconclusive.
Screening Cc1ccc(CCNC(=O)c2cc3c(s2)-c2c(C)cccc2OC3)cc1 returned HCMV inh -86 and MARV entry inh inactive.
`COc1ccc(C2=NNC(=Nc3cc(S(=O)(=O)N(C)C)ccc3C)SC2)c(OC)c1` gave HCMV inh -97.5, Pf growth 96h inactive, Pf growth 48h 1.65µM and HCV inh 12.6µM.
COc1ccc(C(C)(O)c2nc(-c3csc4ccccc34)cs2)cc1 (centres undefined) was read as HCMV inh inactive.
`CCOC(=O)C1=c2s/c(=C\c3ccncc3)c(=O)n2C(N)=C(C(=O)OC)C1c1ccncc1` (centres undefined) gave HCMV inh inconclusive, Pf growth 96h inactive, Pf growth 48h inactive, Lassa entry inh inactive, MARV entry inh inconclusive and HCV inh inactive.
`O=C(c1ccc2nc[nH]c2c1)N1CCN(c2ncc(C(F)(F)F)cc2Cl)CC1` gave HCMV inh -70, Pf growth 96h inconclusive, Pf growth 48h inactive, Lassa entry inh inactive, MARV entry inh inactive and HCV inh inconclusive.

Screening results as filed in PubChem BioAssay.
